The test concerns V-C8 + BRCA2 (BRCA2-proficient hamster cells). Nature of the test: normalised cell viability (fraction of plate median); higher = more viable cells (less toxic). The settings on record: 5 µM. The procedure, abridged:
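Hamster V-C8 cells with and without restored BRCA2 were exposed in 96-well plates to library drugs at 5 μM for 3 days (screen 1) or 6 days (screen 2). Cell viability was scored by resazurin assay, then median-plate normalised, averaging triplicate wells.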

Counter-ions that a name gives are not always drawn. ± gives the standard deviation of the averaged measurements. Over roughly 1,300 compounds, “normalised cell viability” has its median near 1; the lowest 2% begin near 0.15. The sample holds the lowest values, similar compounds and a random draw of the others, so the mix is not that of the screen.

With `CC(=O)Nc1ccc(CC(=O)O)cc1` [Actarit], the normalised cell viability (treatment time: 3 days) turned out to be 1.038 ± 0.0059 and the normalised cell viability (treatment time: 6 days) amounted to 1.07 ± 0.12.

In the case of `C=C1/C(=C\C=C2/CCC[C@]3(C)[C@@H]([C@H](C)CCCC(C)C)CC[C@@H]23)C[C@@H](O)C[C@@H]1O` [Alfacalcidol], the normalised cell viability (treatment time: 3 days) turned out to be 0.751 ± 0.062 and the normalised cell viability (treatment time: 6 days) came out at 0.719 ± 0.094.

Turning to `CS(=O)(=O)c1ccc(C2=C(c3ccccc3)C(=O)OC2)cc1` [Rofecoxib], the normalised cell viability was 1 ± 0.039 (treatment time: 3 days) and 1.02 ± 0.06 (treatment time: 6 days).

In the case of `CC(C)NC(=N)NC(=N)Nc1ccc(Cl)cc1` [Proguanil hydrochloride], the normalised cell viability (treatment time: 3 days) worked out at 0.211 ± 0.013 and the normalised cell viability (treatment time: 6 days) is 0.203 ± 0.015.

As to `CC(C)NCC(O)c1cc(O)cc(O)c1` (stereo not drawn) [Metaproterenol sulfate, orciprenaline sulfate], the normalised cell viability was 1.03 ± 0.023 (treatment time: 3 days) and 1.04 ± 0.02 (treatment time: 6 days).

For `CCOC(=O)[C@H](CCc1ccccc1)N[C@H]1CCc2ccccc2N(CC(=O)O)C1=O` [Benazepril HCl], the normalised cell viability by setting is: (treatment time: 3 days) 1.03 ± 0.018; (treatment time: 6 days) 1.07 ± 0.029.

For the compound `O=C(CCCN1CCN(c2ccccn2)CC1)c1ccc(F)cc1` [Azaperone], the normalised cell viability by setting is: (treatment time: 3 days) 1.1 ± 0.34; (treatment time: 6 days) 0.902 ± 0.052.

As for `CCN(Cc1ccncc1)C(=O)C(CO)c1ccccc1` (stereo not drawn) [Tropicamide], the normalised cell viability (treatment time: 3 days) is 1.065 ± 0.0083 and the normalised cell viability (treatment time: 6 days) was found to be 1.01 ± 0.043.

For the compound `NCCc1c[nH]cn1` [Histamine dihydrochloride], the normalised cell viability is, setting by setting: (treatment time: 3 days) 0.994 ± 0.016; (treatment time: 6 days) 0.991 ± 0.064.

With `CCC1NC(=O)c2cc(S(N)(=O)=O)c(Cl)cc2N1` (stereo not drawn) [Quinethazone], the normalised cell viability by setting is: (treatment time: 3 days) 0.989 ± 0.058; (treatment time: 6 days) 0.989 ± 0.073.

For the compound `NS(=O)(=O)c1cc(Cl)c(Cl)c(S(N)(=O)=O)c1` [Dichlorphenamide], the normalised cell viability is, setting by setting: (treatment time: 3 days) 1.09 ± 0.05; (treatment time: 6 days) 0.961 ± 0.035.

Regarding `COc1cc([C@@H]2c3cc4c(cc3[C@@H](O[C@@H]3O[C@@H]5CO[C@@H](C)O[C@H]5[C@H](O)[C@H]3O)[C@H]3COC(=O)[C@H]23)OCO4)cc(OC)c1O` [Etoposide], the normalised cell viability is, setting by setting: (treatment time: 3 days) 0.141 ± 0.0097; (treatment time: 6 days) 0.15 ± 0.017.

For `O=C(O)c1ccccc1OP(=O)(O)O` [Fosfosal], the normalised cell viability reads like this: (treatment time: 3 days) 0.966 ± 0.055; (treatment time: 6 days) 1.06 ± 0.1.

Turning to `CN1CCCN=C1/C=C/c1cccs1` [Pyrantel tartrate], the normalised cell viability stood at 1.04 ± 0.05 (treatment time: 3 days) and 1.03 ± 0.026 (treatment time: 6 days).

Turning to `CCCCCCCCNC(C)C(O)c1ccc(SC(C)C)cc1` (stereo not drawn) [Suloctidil], the normalised cell viability (treatment time: 3 days) was determined as 0.653 ± 0.045 and the normalised cell viability (treatment time: 6 days) was 0.743 ± 0.068.

For `CCCCC(C)(O)C/C=C/[C@H]1[C@H](O)CC(=O)[C@@H]1CCCCCCC(=O)OC` (mixture of isomers) [Misoprostol], the normalised cell viability was 0.976 ± 0.09 (treatment time: 3 days) and 1.03 ± 0.024 (treatment time: 6 days).

Regarding `CC(C)COCC(CN(Cc1ccccc1)c1ccccc1)N1CCCC1` (stereo not drawn) [Bepridil hydrochloride], the normalised cell viability (treatment time: 3 days) turned out to be 0.938 ± 0.069 and the normalised cell viability (treatment time: 6 days) was 0.828 ± 0.035.

For the compound `CN(N=O)C(=O)N[C@@H](C=O)[C@@H](O)[C@H](O)[C@H](O)CO` [Streptozotocin], the normalised cell viability is, setting by setting: (treatment time: 3 days) 1.07 ± 0.073; (treatment time: 6 days) 1.06 ± 0.053.

In the case of `Clc1ccc(C(c2ccccc2Cl)C(Cl)Cl)cc1` (stereo not drawn) [Mitotane], the normalised cell viability amounted to 1.02 ± 0.035 (treatment time: 3 days) and 1.01 ± 0.076 (treatment time: 6 days).

Take `CC(C)NCC(O)c1ccc(O)c(O)c1` (single isomer, unassigned; (+)) [(+)-Isoproterenol (+)-bitartrate salt]: the normalised cell viability stood at 1 ± 0.048 (treatment time: 3 days) and 1.05 ± 0.07 (treatment time: 6 days).

As for `CN1CCCC(CC2c3ccccc3Sc3ccccc32)C1` (stereo not drawn) [Metixene hydrochloride], the normalised cell viability worked out at 0.867 ± 0.014 (treatment time: 3 days) and 0.888 ± 0.012 (treatment time: 6 days).

`CO/N=C(\C(=O)N[C@@H]1C(=O)N2C(C(=O)O)=C(C[N+]3(C)CCCC3)CS[C@H]12)c1csc(N)n1` [Cefepime hydrochloride]: the normalised cell viability amounted to 0.933 ± 0.092 (treatment time: 3 days) and 0.888 ± 0.098 (treatment time: 6 days).

As to `O=C1c2c(O)ccc(O)c2C(=O)c2c(NCCNCCO)ccc(NCCNCCO)c21` [Mitoxantrone dihydrochloride], the normalised cell viability (treatment time: 3 days) turned out to be 0.123 ± 0.0098 and the normalised cell viability (treatment time: 6 days) is 0.124 ± 0.0098.

For `CCN1CCCC1CNC(=O)c1cc(S(=O)(=O)CC)c(N)cc1OC` (stereo not drawn) [Amisulpride], the normalised cell viability runs as follows: (treatment time: 3 days) 0.974 ± 0.017; (treatment time: 6 days) 0.991 ± 0.058.

In the case of `C[C@@H](O)[C@H]1C(=O)N2C(C(=O)O)=C(S[C@@H]3CN[C@H](C(=O)N(C)C)C3)[C@H](C)[C@H]12` [Meropenem], the normalised cell viability runs as follows: (treatment time: 3 days) 1.02 ± 0.037; (treatment time: 6 days) 1.04 ± 0.053.

`CCN(CC)C(=O)/C(C#N)=C/c1cc(O)c(O)c([N+](=O)[O-])c1` [Entacapone]: the normalised cell viability by setting is: (treatment time: 3 days) 0.944 ± 0.013; (treatment time: 6 days) 1.03 ± 0.03.

As to `CC(=O)Oc1cccc2c1C(=O)c1c(OC(C)=O)cc(C(=O)O)cc1C2=O` [Diacerein], the normalised cell viability came out at 0.749 ± 0.038 (treatment time: 3 days) and 0.796 ± 0.027 (treatment time: 6 days).

As to `O=C(CCCN1CCC(O)(c2ccc(Br)cc2)CC1)c1ccc(F)cc1` [Bromperidol], the normalised cell viability was determined as 0.976 ± 0.027 (treatment time: 3 days) and 0.979 ± 0.038 (treatment time: 6 days).

Turning to `O=C(CCCCC(=O)Nc1c(I)cc(I)c(C(=O)O)c1I)Nc1c(I)cc(I)c(C(=O)O)c1I` [Iodipamide], the normalised cell viability reads like this: (treatment time: 3 days) 1.07 ± 0.05; (treatment time: 6 days) 1.02 ± 0.06.

With `O=C1c2cccc(O)c2C(=O)c2c(O)cccc21` [1,8-Dihydroxyanthraquinone], the normalised cell viability by setting is: (treatment time: 3 days) 0.853 ± 0.051; (treatment time: 6 days) 0.914 ± 0.076.

As for `CN(C)CCC[C@@]1(c2ccc(F)cc2)OCc2cc(C#N)ccc21` [Escitalopram], the normalised cell viability (treatment time: 3 days) came out at 1.1 ± 0.041 and the normalised cell viability (treatment time: 6 days) amounted to 1.01 ± 0.067.

Consider `CC(C)NCC(O)c1ccc2ccccc2c1` (stereo not drawn) [Pronethalol hydrochloride], for which the normalised cell viability came out at 0.972 ± 0.037 (treatment time: 3 days) and 0.995 ± 0.041 (treatment time: 6 days).

Turning to `Cn1c(=O)c2c(ncn2C)n(C)c1=O` [Caffeine], the normalised cell viability was found to be 0.998 ± 0.053 (treatment time: 3 days) and 0.996 ± 0.057 (treatment time: 6 days).

Regarding `C[C@@H]1NC(=O)NC1=O` [Methylhydantoin-5-(L)], the normalised cell viability runs as follows: (treatment time: 3 days) 0.988 ± 0.053; (treatment time: 6 days) 1.07 ± 0.046.
